Results published in PubChem BioAssay.
Calls of active or inactive are those of the source. Unless noted, how the calls were made is not given here.

Experiments:
[1] = compounds binding Alexa647 anti-His antibody – biochemical, small-molecule microarray, 635 nm fluorescence, artefact control for SMM control protein annotation, primary screen (AID 1128); details: higher = more signal;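 further: score merges feature fluorescence with signal-to-noise for each printed compound spot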
[2] = test system: Human papillomavirus type 1a E7 protein (residues 1-88); test: HPV1a E7 small-molecule binders, primary screen, biochemical, small-molecule microarray, residues 1-88, 635 nm (AID 1129); details: small-molecule microarray binding, fluorescence 635 nm; higher = more signal
[3] = biological target: Focal adhesion kinase 1 (Homo sapiens) (UniProt Q05397); test: PTK2 protein binding on printed compound slides – biochemical, small-molecule microarray, 635/667 nm fluorescence, BSA, DTT, primary screen (AID 1130); details: 635 nm fluorescence, higher = more signal;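 further: composite of spot emission at 667 nm and signal to noise over triplicate slides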
Sequence of Focal adhesion kinase 1 (Homo sapiens) (Q05397 whole entry, looked up): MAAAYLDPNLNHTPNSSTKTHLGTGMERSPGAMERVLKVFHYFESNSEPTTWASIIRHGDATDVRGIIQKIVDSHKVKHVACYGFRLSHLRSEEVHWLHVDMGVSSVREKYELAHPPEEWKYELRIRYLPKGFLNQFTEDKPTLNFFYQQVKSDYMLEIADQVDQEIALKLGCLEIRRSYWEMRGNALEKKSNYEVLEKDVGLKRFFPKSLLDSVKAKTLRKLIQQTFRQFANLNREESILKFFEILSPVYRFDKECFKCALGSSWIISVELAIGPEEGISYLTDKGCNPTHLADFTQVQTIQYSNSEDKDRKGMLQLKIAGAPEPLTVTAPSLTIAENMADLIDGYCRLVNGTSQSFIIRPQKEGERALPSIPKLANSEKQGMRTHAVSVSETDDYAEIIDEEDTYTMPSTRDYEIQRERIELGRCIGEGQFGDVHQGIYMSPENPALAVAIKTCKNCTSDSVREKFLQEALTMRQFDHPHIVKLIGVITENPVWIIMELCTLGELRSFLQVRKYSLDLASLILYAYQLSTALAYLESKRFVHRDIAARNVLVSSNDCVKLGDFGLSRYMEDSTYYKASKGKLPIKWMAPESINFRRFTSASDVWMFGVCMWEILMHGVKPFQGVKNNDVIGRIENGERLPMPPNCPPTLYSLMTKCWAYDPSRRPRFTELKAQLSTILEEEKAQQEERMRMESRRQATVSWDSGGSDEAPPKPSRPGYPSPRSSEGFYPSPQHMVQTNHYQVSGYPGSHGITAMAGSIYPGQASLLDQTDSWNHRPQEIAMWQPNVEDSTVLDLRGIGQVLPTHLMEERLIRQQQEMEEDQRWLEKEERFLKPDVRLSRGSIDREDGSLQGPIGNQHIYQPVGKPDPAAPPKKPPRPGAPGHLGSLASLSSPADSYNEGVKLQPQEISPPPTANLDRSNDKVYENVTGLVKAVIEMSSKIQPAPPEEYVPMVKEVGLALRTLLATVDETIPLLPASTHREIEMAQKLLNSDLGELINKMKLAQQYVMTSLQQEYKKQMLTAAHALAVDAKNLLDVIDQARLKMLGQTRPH

[4] = test system: Fibrinogen (Alexa647-labelled); test: Alexa647-fibrinogen binding to printed small molecules – biochemical, small-molecule microarray, 635/667 nm fluorescence, artefact control for SMM control-protein annotation, profiling panel (AID 1131); details: fibrinogen-A647 binding fluorescence, higher = more signal;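 further: z-score merges 667 nm fluorescence with per-spot signal-to-noise over triplicate slides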
[5] = biological target: Follistatin (Homo sapiens) (UniProt P19883); test: FST protein binding to printed compounds – biochemical, small-molecule microarray, 635/667 nm fluorescence, primary screen (AID 1132); details: 635 nm fluorescence, higher = more signal
Sequence of Follistatin (Homo sapiens) (P19883 whole entry, looked up): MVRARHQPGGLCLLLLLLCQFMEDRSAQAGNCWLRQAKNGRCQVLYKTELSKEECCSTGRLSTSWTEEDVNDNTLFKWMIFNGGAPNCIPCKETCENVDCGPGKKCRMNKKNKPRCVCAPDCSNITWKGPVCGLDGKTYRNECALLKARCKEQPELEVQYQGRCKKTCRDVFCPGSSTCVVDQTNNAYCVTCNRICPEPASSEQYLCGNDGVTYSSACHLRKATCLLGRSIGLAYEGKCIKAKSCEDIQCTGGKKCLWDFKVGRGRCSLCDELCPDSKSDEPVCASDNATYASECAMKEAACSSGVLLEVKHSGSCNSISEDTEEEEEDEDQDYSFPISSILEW

[6] = biological target: Fibroblast growth factor 2 (Homo sapiens) (UniProt P09038); test: basic fibroblast growth factor binding to printed compounds – biochemical, small-molecule microarray, 635/667 nm fluorescence, primary screen (AID 1133); details: FGF2, fluorescence 635/667, higher = more signal
Sequence of Fibroblast growth factor 2 (Homo sapiens) (P09038 whole entry, looked up): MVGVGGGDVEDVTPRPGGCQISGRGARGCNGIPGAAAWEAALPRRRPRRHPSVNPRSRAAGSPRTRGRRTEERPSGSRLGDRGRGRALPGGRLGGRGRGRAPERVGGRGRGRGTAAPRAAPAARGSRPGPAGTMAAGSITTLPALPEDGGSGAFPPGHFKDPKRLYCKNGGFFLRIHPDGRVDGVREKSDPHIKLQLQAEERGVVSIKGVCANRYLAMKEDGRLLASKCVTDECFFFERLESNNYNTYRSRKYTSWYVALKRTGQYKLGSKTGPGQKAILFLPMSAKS

[7] = JC-1 mitochondrial potential readout, lung cancer cells – cell-based, A549, JC-1 fluorescence, basal, 24 h, 100 nL, profiling panel (AID 1138); details: higher = more signal;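 further: A549 lung adenocarcinoma cells under basal conditions with no added stimulus; test concentration not given here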
Lefty1 = Lefty1 protein binding to printed compounds – biochemical, small-molecule microarray, 635/667 nm fluorescence, primary screen (AID 1139); details: fluorescence 635/667, higher = more signal
[8] = test system: wheat germ agglutinin (Triticum aestivum), Alexa647-labelled; test: Alexa647-WGA lectin binding to printed small molecules – biochemical, small-molecule microarray, 635/667 nm fluorescence, artefact control for SMM control-protein annotation, profiling panel (AID 1140); details: WGA-A647 binding, 635 nm fluorescence, higher = more signal;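 further: score merges 667 nm feature emission with signal to noise over triplicate slides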
[9] = biological target: Luciferin 4-monooxygenase (Photinus pyralis) (UniProt P08659); test: inhibition of purified Photinus pyralis luciferase – biochemical, luminescence, purified enzyme, 2006 set, primary screen (AID 1141); details: purified firefly luciferase, SteadyGlo luminescence, 30 min; higher = more signal, called active from +8 up or from −8 down;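 further: cell-free assay with purified firefly luciferase at 100 ng per well in PBS; test concentration not given here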
Sequence of Luciferin 4-monooxygenase (Photinus pyralis) (P08659 whole entry, looked up): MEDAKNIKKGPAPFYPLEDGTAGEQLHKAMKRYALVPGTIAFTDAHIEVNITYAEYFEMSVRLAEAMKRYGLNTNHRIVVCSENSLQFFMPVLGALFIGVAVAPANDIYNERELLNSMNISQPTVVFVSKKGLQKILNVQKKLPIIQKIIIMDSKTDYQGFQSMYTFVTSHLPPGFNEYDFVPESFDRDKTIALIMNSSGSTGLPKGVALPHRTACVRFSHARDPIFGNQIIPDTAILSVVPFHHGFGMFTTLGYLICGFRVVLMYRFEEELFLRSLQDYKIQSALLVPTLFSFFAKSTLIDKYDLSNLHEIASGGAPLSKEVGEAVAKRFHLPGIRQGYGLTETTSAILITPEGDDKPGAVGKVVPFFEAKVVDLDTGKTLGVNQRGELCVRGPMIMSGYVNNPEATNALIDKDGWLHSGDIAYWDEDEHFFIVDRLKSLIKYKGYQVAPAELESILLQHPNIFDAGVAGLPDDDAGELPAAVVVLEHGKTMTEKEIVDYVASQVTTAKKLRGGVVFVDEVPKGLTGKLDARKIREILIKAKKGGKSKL

[10] = test system: Wnt5a (protein binding on small-molecule microarray); test: small molecules binding Wnt5a protein – biophysical, small-molecule microarray, 635/667 nm fluorescence, primary screen (AID 1142); details: 635 nm fluorescence, higher = more signal;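 further: fluorescence read at 667 nm with signal to noise per printed feature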
[11] = ATP-based viability of Huh7 replicon cells – cell-based, CellTiter-Glo luminescence, basal, 48 h, cytotoxicity control for HCV replication inhibitor project, primary screen (AID 1143); details: higher = more signal, called active from +8 up or from −8 down;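 further: Huh7 hepatoma cells carrying a hepatitis C replication reporter with no stimulus; test concentration not given here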
[12] = Pseudomonas biofilm growth suppression – PAO1 strain, BacTiter-Glo luminescence, LB-PBS, primary screen (AID 1144); details: P. aeruginosa PAO1 biofilm, 12 h, higher = more signal
[13] = basal CRE-LacZ reporter activity in PC12 – cell-based, unstimulated, primary screen (AID 1145); details: no forskolin, luminescence, 4.5 h, higher = more signal, called active from +8 up or from −8 down
[14] = forskolin-driven CRE-LacZ activity in PC12 – cell-based, CRE-LacZ reporter, forskolin-stimulated, primary screen (AID 1146); details: luminescence, 4.5 h, higher = more signal, called active from +8 up or from −8 down;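 further: PC12 cells with 6xCRE LacZ reporter stimulated by forskolin 10 µM; beta-galactosidase reporter signal reflecting CREB driven transcription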
[15] = biological target: Streptavidin (Streptomyces avidinii) (UniProt P22629); test: compounds binding control protein streptavidin – biophysical, small-molecule microarray, 635/667 nm fluorescence, artefact control for SMM compound annotation, primary screen (AID 1147); details: higher = more signal;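 further: signal reflects streptavidin binding to arrayed compounds as a control protein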
Sequence of Streptavidin (Streptomyces avidinii) (P22629 whole entry, looked up): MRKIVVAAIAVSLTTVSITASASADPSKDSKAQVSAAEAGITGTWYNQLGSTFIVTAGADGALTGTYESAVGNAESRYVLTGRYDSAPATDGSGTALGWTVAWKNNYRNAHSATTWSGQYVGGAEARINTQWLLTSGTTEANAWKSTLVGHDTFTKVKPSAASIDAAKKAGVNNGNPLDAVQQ

[16] = probe aInhba binding on compound microarray – biochemical, small-molecule microarray, 635/667 nm fluorescence, primary screen (AID 1148); details: higher = more signal;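 further: score merges 667nm spot fluorescence with signal-to-noise for antibody binding to printed compounds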
Torsin-1A (Homo sapiens) [17] = biological target: Torsin-1A (Homo sapiens) (UniProt O14656); test: TOR1A wild-type binding on microarray – cell lysate, small-molecule microarray, lysate, 635/667 nm, primary screen (AID 1149); details: COS7 hTOR1A-WT lysate, 635 nm fluorescence, higher = more signal
Sequence of Torsin-1A (Homo sapiens) (O14656 whole entry, looked up): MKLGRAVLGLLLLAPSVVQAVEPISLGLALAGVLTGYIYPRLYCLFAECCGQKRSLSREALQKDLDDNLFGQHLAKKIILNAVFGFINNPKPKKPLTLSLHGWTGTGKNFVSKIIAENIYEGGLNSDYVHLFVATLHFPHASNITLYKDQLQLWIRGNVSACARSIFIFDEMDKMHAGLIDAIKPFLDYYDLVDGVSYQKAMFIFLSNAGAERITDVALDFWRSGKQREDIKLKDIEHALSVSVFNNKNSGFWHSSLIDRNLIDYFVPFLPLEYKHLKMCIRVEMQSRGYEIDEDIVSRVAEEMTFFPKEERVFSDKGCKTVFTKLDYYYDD

Torsin-1A (Homo sapiens) [18] = biological target: Torsin-1A (Homo sapiens) (UniProt O14656); test: torsin A mutant lysate binding on microarrays – cell lysate, small-molecule microarray, COS7 lysate, 635/667 nm fluorescence, primary screen (AID 1150); details: COS7 hTOR1A mutant lysate, 635 nm fluorescence, higher = more signal;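 further: score pools 667 nm emission and signal to noise measuring lysate protein binding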
[19] = test system: Sonic hedgehog protein (Shh); test: Sonic hedgehog microarray binding compounds – biochemical, small-molecule microarray, 635/667 nm fluorescence, primary screen (AID 1151); details: 635 nm fluorescence, higher = more signal;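 further: Shh protein binding to compounds spotted on small-molecule microarray slides; score combines spot fluorescence intensity with signal-to-noise across triplicate slides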

| Structure (SMILES) | composite z-score [1] | composite z-score [2] | composite z-score [3] | composite z-score [4] | composite z-score [5] | composite z-score [6] | z-score [7] | composite z-score (Lefty1) | composite z-score [8] | z-score [9] | composite z-score [10] | z-score [11] | z-score [12] | z-score [13] | z-score [14] | composite z-score [15] | composite z-score [16] | composite z-score (Torsin-1A (Homo sapiens) [17]) | composite z-score (Torsin-1A (Homo sapiens) [18]) | composite z-score [19] |
| --- | --- | --- | --- | --- | --- | --- | --- | --- | --- | --- | --- | --- | --- | --- | --- | --- | --- | --- | --- | --- |
| Cc1ccc2[nH]c3nc(CCCn4ccnc4-c4ccccc4)nnc3c2c1 | 0.663 | 1.08 | 0.0863 | 0.826 | 0.757 | 1.19 | 0.524 | 0.802 | 0.676 | 0.36 (inactive) | 0.181 | -0.317 (inactive) | 0.892 (inactive) | -0.435 (inactive) | -0.815 (inactive) | 0.857 | 0.157 | 0.443 | 0.807 | 1.18 |
| O=C1CCCC=C1C(O)c1ccc([N+](=O)[O-])cc1 (stereo not given) | -0.162 | 0.154 | -0.126 | -0.101 | -0.102 | 0.511 | -0.115 | 0.0283 | -0.199 | -0.171 (inactive) | 0.042 | 1.18 (inactive) | 0.843 (inactive) | -0.706 (inactive) | 0.126 (inactive) | 0.0753 | -0.212 | 0.911 | 0.0183 | -0.676 |
| O=C1[C@H]2CCn3c(=O)n(Cc4cc5c(cc4Cl)OCO5)c(=O)n3[C@H]2[C@H](O)[C@@H]2O[C@H]12 | 0.85 | -0.542 | -0.255 | 0.855 | 0.596 | 0.299 | -0.512 | 0.298 | 0.176 | -1.44 (inactive) | -0.509 | -0.926 (inactive) | 0.529 (inactive) | -0.925 (inactive) | -0.0963 (inactive) | -0.0064 | -0.215 | -0.22 | -0.343 | 0.853 |
| O=C1[C@H]2[C@H]3[C@H](O)[C@H](O)CC(=NO[C@@H]4O[C@H](CO)[C@@H](O)[C@H](O)[C@H]4O)[C@H]3CC[C@H]2C(=O)N1c1ccc(F)cc1F | -1.26 | -0.162 | 0.633 | 0.192 | -1.22 | 0.502 | -0.352 | -0.152 | -0.052 | 1.42 (inactive) | 0.0816 | -1.9 (inactive) | 1.42 (inactive) | -0.837 (inactive) | -0.0522 (inactive) | -0.695 | -0.0774 | 0.835 | 0.189 | -0.704 |
| COC(=O)[C@@H]1CC[C@H](C)[C@@H](c2ccc(Br)cc2)N1C(=O)C(F)(F)F | -0.0497 | -1.42 | -0.0957 | -0.0695 | -0.202 | -0.0514 | 0.0789 | -0.125 | -0.321 | -0.1 (inactive) | -0.237 | -0.322 (inactive) | -0.69 (inactive) | 0.565 (inactive) | -0.344 (inactive) | -0.307 | -0.0944 | -0.179 | -0.835 | -0.14 |
